The nature of the assay: chemical genetic growth profiling, strain panel (AID 1159580).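 Also: tested at 20 µM; growth read once vehicle control cultures reached saturation at 30 °C; 1 = growth at the plate median or of vehicle wells; lower values mean less growth of the strain.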 Particulars: S. cerevisiae deletion strains, growth OD.
The mark [1] stands for this setting: locus YAL013W, strain DEP1, hits give low values.
Where [2] appears, read: locus YDR150W, strain NUM1, hits give low values.
[3] abbreviates: locus YGR078C, strain PAC10, hits give low values.
The mark [4] stands for this setting: locus YJR075W, strain HOC1, hits give low values.
Where [5] appears, read: locus YNL153C, strain GIM3, hits give low values.
Where [6] appears, read: locus YPL241C, strain CIN2, hits give low values.

The whole screen tested about 5,500 compounds, of which about 2,000 (36%) were called active. Roughly 18% stayed inconclusive and do not appear here. This is one part of the list. Unmarked numbers belong to inactive results. Rule as the data show it: active = normalized growth mostly below about 0.91 (no sharp cut-off); inconclusive = no clear call, values can overlap the other calls; inactive = mostly above about 0.92.

Regarding `N#Cc1cc2nc(O)c(O)nc2cc1[N+](=O)[O-]`, the normalized growth is, setting by setting: under setting [1], 0.985; (locus YAL040C, strain CLN3, hits give low values) 0.989; (locus YCL061C, strain MRC1 (second series), hits give low values) 0.998; under setting [2], 0.993; (locus YDR363W, strain ESC2, hits give low values) 1.01; (locus YER002W, strain NOP16, hits give low values) 1.01. Also, the normalized growth runs as follows: under setting [3], 0.979; (locus YGR229C, strain SMI1, hits give low values) 1.02; under setting [4], 1; (locus YMR307W, strain GAS1, hits give low values) 0.991; under setting [5], 0.984; (locus YNL175C, strain NOP13, hits give low values) 0.995. Moreover, the normalized growth runs as follows: (locus YNL197C, strain WHI3, hits give low values) 0.997; (locus YNL224C, strain SQS1, hits give low values) 0.979; (locus YOR083W, strain WHI5 (second series), hits give low values) 0.994; under setting [6], 1.

Take `N#Cc1csc([N+](=O)[O-])c1`: the normalized growth is 0.944 under setting [1]; 0.908 (active) (locus YBR229C, strain ROT2, hits give low values); 0.937 (locus YCL061C, strain MRC1, hits give low values); 0.817 (active) (locus YDL101C, strain DUN1, hits give low values); 0.892 (active) (locus YDL134C, strain PPH21, hits give low values); 0.885 under setting [2]. The normalized growth reads like this: (locus YEL061C, strain CIN8, hits give low values) 0.797 (active); under setting [3], 0.86 (active); (locus YHR030C, strain SLT2, hits give low values) 0.363 (active); (locus YHR087W, strain rtc3, hits give low values) 0.917; (locus YJR043C, strain POL32, hits give low values) 0.929; under setting [4], 0.86 (active). Besides, the normalized growth is 0.923 (active) (locus YKL190W, strain CNB1, hits give low values); 0.687 (active) (locus YLR039C, strain RIC1, hits give low values); 0.951 (locus YLR058C, strain SHM2 (second series), hits give low values); 0.456 (active) (locus YLR085C, strain ARP6, hits give low values); 0.795 (active) (locus YLR262C, strain YPT6, hits give low values); 0.809 (active) (locus YML094W, strain GIM5, hits give low values). The normalized growth was 0.941 (active) (locus YMR219W, strain ESC1, hits give low values); 0.942 (locus YNL128W, strain TEP1, hits give low values); 0.901 (active) under setting [5]; 0.823 (active) (locus YNL298W, strain CLA4 (second series), hits give low values); 1.01 (locus YNL322C, strain KRE1, hits give low values); 0.834 (active) (locus YNR030W, strain Alg12, hits give low values). Further, the normalized growth was 0.369 (active) (locus YOL006C, strain TOP1, hits give low values); 0.872 (locus YPL055C, strain LGE1, hits give low values); 0.744 (active) under setting [6]; 0.46 (active) (locus YPR135W, strain CTF4, hits give low values).

The values are drawn from PubChem BioAssay AID1159580 (chemical genetic matrix, 2015).
